Compounds with a hit are over-represented: about 1.2% of the library has one in this group of screens.
MEP2-GFP yeast – modulators of MEP2-GFP levels in yeast, primary screen, S. cerevisiae, multiplex flow cytometry, MLPCN library; GFP response vs DMSO, % at 10 µM; S. cerevisiae MEP2-GFP strain, 3 h; 100% = DMSO control level; AID 2016, 2009; actives 0.51% (n = 330,000);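 active = GFP response versus DMSO above a set limit, roughly screen mean plus 3 SD, cut at about 180% in these data; inconclusive = fewer than 70 cells counted for a yeast strain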;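 also: median GFP fluorescence of the barcode-gated MEP2-GFP cells per well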
CIT2 TOR yeast – modulators of CIT2-GFP expression in yeast, primary screen, S. cerevisiae, GFP fusion, multiplex flow cytometry, MLPCN library; S. cerevisiae CIT2-GFP strain, 3 h; 100 means same as DMSO wells; GFP response vs DMSO, % at 10 µM; actives 0.065% (n = 320,000); AID 2029, 2009;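 active = GFP response relative to DMSO above a set limit, near the screen mean plus 3 SD, cut at about 150% in these data; inconclusive = Fewer than 70 cells measured for a yeast strain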;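 also: ratio of well median GFP fluorescence to mean of DMSO wells on the plate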
RPL19A TOR yeast – RPL19A-GFP expression modulators in yeast, primary screen, cell-based, S. cerevisiae, multiplex flow cytometry, MLPCN | S. cerevisiae RPL19A-GFP strain, 3 h; active compounds read low | percent response vs DMSO, % at 10 µM | actives 0.3% (n = 330,000);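 active = percent response vs DMSO below 50%; inconclusive = fewer than 70 events counted for the yeast strain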;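 also: median channel GFP fluorescence of the barcoded RPL19A-GFP strain; ratio of sample median GFP to plate DMSO average so 100% = DMSO; lower means less RPL19A-GFP as with rapamycin TOR inhibition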
AGP1-GFP MLPCN – modulators of AGP1-GFP expression in yeast TOR pathway, primary screen, cell-based, multiplex flow cytometry, S. cerevisiae, MLPCN library. GFP response vs DMSO, % at 10 µM. actives 0.02% (n = 320,000). 3 h; GFP as percent of DMSO wells. AID 2066, 2009;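 active = GFP response relative to DMSO above a set limit, near screen average plus 3 SD, cut at about 150% in these data; inconclusive = fewer than 70 cells counted for the yeast strain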;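 also: median GFP channel fluorescence of the gated AGP1 strain per well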
LAP4-GFP MLPCN – modulators of LAP4-GFP expression in yeast, primary screen, S. cerevisiae, multiplex flow cytometry, MLPCN library; 3 h; median GFP as percent of DMSO wells; GFP response vs DMSO, % at 10 µM; actives 0.34% (n = 320,000);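 active = GFP response vs DMSO above a set limit, about the screen mean plus 3 SD, cut at about 150% in these data; inconclusive = under 70 cell events counted for the yeast strain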
DSG3 Ab inh – inhibitors of pemphigus antibody binding to DSG3, primary screen, biochemical, bead-based, flow cytometry, scFv-GFP | Desmoglein-3 (Homo sapiens), P32926 | DSG3-coupled beads, scFv-anti-DSG3-GFP binding; active compounds read low | binding (percent of control), % at 10 µM | AID 588358, 2011 | actives 0.48% (n = 310,000);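 active = binding more than 3 SD below its plate's average and above zero; inconclusive = below that plate limit but binding exactly zero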;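 also: hits lower antibody fragment binding to DSG3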
An asterisk follows results filed as active; ? = inconclusive; · = no result shown; ! = repeats disagree; [ ] = dose if it differs, or a comment.

SMILES	MEP2-GFP yeast	CIT2 TOR yeast	RPL19A TOR yeast	AGP1-GFP MLPCN	LAP4-GFP MLPCN	DSG3 Ab inh
COC(=O)[C@H]1C[C@H]2[C@@H]3CC[C@H]4C[C@@H](OC)CC[C@]4(C)[C@H]3CC[C@]2(C)[C@@]2(CCCO2)O1	·	·	·	·	·	87
COC(=O)C(Cc1ccc(O)cc1)NC(=O)c1ccc2c(c1)OCCO2 (configuration not stated)	237*[may fluoresce violet]	?	39*[may fluoresce violet]	?	67	·
O=C1C(=O)c2ccc(-c3ccccc3)cc2-c2ccccc21	103	76	98	92	158*	97
COc1ccc(/C=N/NC(=O)c2nn(-c3ccccc3)c(=O)c3c(N)scc23)cc1	100	95	96	96	102	·
CCC(=O)N1CCc2cc(S(=O)(=O)N(C)c3ccc(Br)cc3)ccc21	·	·	·	·	·	73*
COc1ccc(CC(NC(C)=O)C(=O)NC2CCN(c3nnnn3-c3ccccc3)CC2)cc1 (configuration not stated)	205*[may fluoresce violet]	?	30*[may fluoresce violet]	?	92	97
Cc1ccc(OCCN2CCN(C(=O)CCC(=O)Nc3nnc(CC(C)C)s3)CC2)cc1	355*[may fluoresce violet]	?	43*[may fluoresce violet]	?	77	·
CCOC(=O)Cn1c(=NC(=O)c2cccs2)sc2cc(C(=O)OC)ccc21	107	97	103	91	86	18*
NC(=O)CSCc1c(Cl)cccc1Cl	217*	90	66	61	83	88
O=C(NCc1cccs1)Nc1cccc(Cl)c1	100	106	94	105	102	9.4*
CC(C)C1N(C(N)=S)N=CC1(C)C (configuration not stated)	664*[may fluoresce violet]	·	49*[may fluoresce violet]	·	·	104
COC(=O)c1cc(NC(=O)CC2CCCC2)cc(C(=O)OC)c1	143	?	27*[may fluoresce violet]	?	67	120
CCC(=O)N(CC)c1nc(-c2ccc(OC)cc2)cs1	102	99	100	93	95	73*
Cc1[nH]c2ccccc2c1/C=N/NC(=O)c1cccc([N+](=O)[O-])c1	103	·	84	91	86	60*
CN(Cc1ccccc1)C(=O)c1ccc(NC(=O)Cc2ccc(NC(=O)C3CCCN(S(=O)(=O)c4cccc([N+](=O)[O-])c4)C3)cc2)cc1 (configuration not stated)	·	·	·	·	·	100
COc1ccccc1N1CCN(CCN2C(=O)CC(=C3c4ccccc4-c4ccccc43)C2=O)CC1	106	104	104	102	110	·
O=C(CSc1ccccc1)Nc1ccc(-c2nc3ccccc3[nH]2)cc1	104	95	106	100	98	111
O=C(COc1cccnc1[N+](=O)[O-])Nc1cc(S(=O)(=O)N2CCCCC2)ccc1Cl	105	105	106	115	112	85*
O=C(CN1CCCC1)Nc1cc(C(F)(F)F)ccc1Cl	98	103	94	101	96	94
COC(=O)Cc1ccc(OCc2ccc(Cl)nc2)cc1	74	57	75	76	163*	113
Cc1cc(C)nc(N/N=C/c2sccc2C)n1	101	108	100	101	100	103
COc1cc(OC)cc(C(=O)NCC(=O)OCC(=O)C(C)(C)C)c1	484*[may fluoresce violet]	?	73	17	78	102
COc1ccccc1NC(=O)c1nc[nH]c1C(=O)Nc1ccccc1OC	558*[may fluoresce violet]	?	42*[may fluoresce violet]	·	118	95
Cn1ccnc1SCC(=O)Nc1ccc2nc(SCC(=O)NC3CC3)sc2c1	280*[may fluoresce violet]	?	·	?	90	·
COc1ccc(OC)c(C2C(C(=O)Nc3nc4ccccc4s3)=C(C)NC3=C2C(=O)CCC3)c1 (configuration not stated)	183*	72	79	39	100	96
SMILES	MEP2-GFP yeast	CIT2 TOR yeast	RPL19A TOR yeast	AGP1-GFP MLPCN	LAP4-GFP MLPCN	DSG3 Ab inh
Oc1ccccc1C=NN=Cc1ccccc1Cl	·	·	·	·	·	92
CC(C)Oc1ccccc1C1CC(=O)Nc2cc3c(cc21)OCCO3 (configuration not stated)	104	95	101	97	98	107
CCOc1ccc(S(=O)(=O)n2ccnc2C)cc1	111	108	110	153*	106	·
CC1=CC(=O)C(C(C)C)=C/C1=C(\c1cc(C(C)C)c(OP(=O)(O)O)cc1C)c1ccccc1C(=O)O	105	97	101	97	86	103
CCCCNC(=O)c1ccc2c(SCC(=O)O)c3c(nc2c1)CCCC3	185*	103	104	98	110	90
O=C1c2ccccc2C(=O)N1CCn1ccnc1	107	107	106	105	99	106
Cc1cccc(C)c1OCC(=O)NCc1ccccc1	277*[may fluoresce violet]	?	42*[may fluoresce violet]	?	80	?
C/C(CCC12CC3CC(CC(C3)C1)C2)=N\NC(N)=S	96	95	95	133	184*	102
O=C(Cn1ncc2c3ccccc3n(Cc3ccccc3)c2c1=O)NCCCN1CCCC1	130	95	98	93	95	105
CCN(CC(=O)Nc1c(F)cccc1F)C(=O)c1cccc(-n2cnnn2)c1	·	·	·	·	·	96
CCOc1cc(NC(=O)c2ccccn2)c(OCC)cc1NC(=O)c1cccc(C)c1	105	105	101	102	88	74*
Cc1noc(C)c1CC(=O)Nc1ccc2c(c1)OCO2	105	102	101	108	101	99
COc1cc(OC)c(C(=O)c2ccccc2[N+](=O)[O-])c(OC)c1	·	·	·	·	·	97
Cc1ccn2c(=O)c(C(=O)NC3CCCCC3C)c(O)nc2c1 (configuration not stated)	97	75	98	110	105	96
CCc1cc(=O)oc2c(CN3CCCC3)c(O)c(Cl)cc12	248*	94	33*	68	83	·
CC(=O)NCC(=O)NC(C(=O)Nc1ccc2c(c1)OCCO2)c1ccccc1 (configuration not stated)	96	104	106	105	100	95
Cc1ccc(OC2CCN(C(=O)C3CCC(=O)N(C4CC4)C3)CC2)cc1 (configuration not stated)	77	87	93	92	79	99

Compound activity: PubChem BioAssay, NMMLSC
